The results in this text go back to ChEMBL document CHEMBL4513149, “CO-ADD screening of MMV (CH) - MMV compounds” (2021).

Entries with a potency or affinity are not part of this list.

What is called Inhibition is the drop in the measured response relative to a control, in per cent.

For this test, the system named is Klebsiella pneumoniae. The note with it: Concentration 20 uM; ASSAY_TEST Inhibition of Bacterial Growth; detection method Absorption (OD600); MEDIA CAMHB; plate type 384well; NBS; CORNING #3640; time 18 hr.
`COc1ccc(Nc2ccccc2NC(=O)c2ccc(O)nc2)cc1`: the Inhibition is reported as -2.41%. The value for `O=C(C1CCN(c2cc(-n3cccc3)ncn2)CC1)N1CCc2ccccc2C1` was -8.74%. The value for `CCc1nc2ccc(C(=O)NCc3ccc4c(c3)OCO4)cn2c1N(C)Cc1cccs1` was 5.86%. The value for `CNc1snc(C)c1C(=O)NCCOc1ccc(OC)cc1` was 10.83%; that for `CCN(CC)CCCCCCNc1cc(OC)cc2c(C)ccnc12.Cc1ccc(S(=O)(=O)O)cc1` was 14.1%. Consider `O=[N+]([O-])c1cn2c(n1)OC[C@@H](OCc1ccc(OC(F)(F)F)cc1)C2` [PRETOMANID], for which the Inhibition worked out at 14.31%. Consider `COc1cc(-c2cc(-c3ccc(S(C)(=O)=O)cc3)cnc2N)ccc1O`, for which the Inhibition came to 7.56%. `Nc1ncnc2[nH]nc(Cc3cccc4ccccc34)c12`: the Inhibition was 12.26%. The result for `COc1ccc(Cn2cnc3c(-c4ccco4)nc(Cl)nc32)cc1` reads 18.21%; that for `CN1CCN(S(=O)(=O)c2ccc(-c3ccc4c(Nc5ccc6nn[nH]c6c5)ccnc4c3)cc2)CC1`, 5.15%; that for `CCOc1ccc2cc(-c3nn(C(C)(C)C)c(N)c3C(N)=O)cnc2c1.Cl`, 13.27%.

Take `COc1cncc(-c2cncc(N3CCN(c4ccncc4)CC3)n2)c1`: the Inhibition was found to be 19.7%. With `CCCS(=O)(=O)N1CCC(CO)(Cc2ccccc2C(F)(F)F)CC1`, the Inhibition was found to be 9.23%. With `O=S(=O)(c1ccc(Cl)cc1)N1CCN(C(=S)NCc2ccco2)CC1`, the Inhibition was 5.39%. The result for `O=C(NC1CC1)c1ccc(N2CCOc3ccc(Cl)cc32)s1` reads 15.81%; that for `Cc1noc(C)c1C(=O)N1CCCC(c2[nH]c3c(C)cccc3c2-c2ccncc2)C1` (stereo unspecified), 18.77%.

Take `O=C(NC1CCN(c2ccnc3ccccc23)C1)c1cccc(C(F)(F)F)c1` (stereo unspecified): the Inhibition was found to be 12.02%. The value for `CS(=O)(=O)N1CCC(Cn2nc(Cc3cccc4ccccc34)c3c(N)ncnc32)CC1` was 11.77%; that for `Nc1ncnc2c1c(-c1cnc3ccccc3c1)nn2CC1CCNCC1` was 4.12%; that for `CCOc1ccccc1C(=O)Nc1cccc(-c2nc3ncccn3c2C)c1` was 11.04%. The result for `OCCc1ccc(Nc2nccc(-c3nnc4ccccn34)n2)cc1` reads 15.28%.

As to `CC(=O)N1CCc2cc3nc(C)cc(C)c3cc21`, the Inhibition is 14.03%.

For the compound `Cc1nc(-c2cccc(NCc3ccccc3)c2)[nH]c1C`, the Inhibition amounted to 18.74%. `CNC(=O)C1Cc2ccccc2N1C(=O)Cc1ccc(F)cc1` (stereo unspecified): the Inhibition is 8.26%. In the case of `COc1cccc(CC(=O)N2CCC(n3c(C)nc4ccc(F)cc43)CC2)c1`, the Inhibition is recorded as 12.2%. In the case of `N#Cc1ccc(-c2ccc(OCC(N)=O)cc2)cc1`, the Inhibition came to 5.71%.

In the case of `CC(C)c1ncc(-c2ccncc2)c([C@H]2CC[C@H](CNC(=O)c3cccnc3)CC2)n1`, the Inhibition is reported as 18.24%. As to `COc1cc(C2=NCCN2)ccc1-c1cn(-c2cccc(C3=NCCN3)c2)nn1`, the Inhibition worked out at 15.15%. Turning to `CS(=O)(=O)c1ccccc1C(=O)N(Cc1ccccc1)c1ccccc1`, the Inhibition is 9.63%. Turning to `Nc1ccc(C(=O)Nc2ccc(-c3nc4ccccc4o3)cc2)cc1`, the Inhibition is given as 7.66%. The result for `CNc1cc(C)nc(C2CN(C(=O)c3n[nH]c4ccccc34)CCO2)c1` (stereo unspecified) reads 20.78%. The value for `Cc1cc(C(=O)Nc2cnn(Cc3ccc(Cl)cc3Cl)c2)no1` was -11.81%; that for `O=C(Nc1ccccc1-c1nc2c(C(=O)O)cccc2o1)c1ccccc1` was 1.94%. As for `Cl.c1ccc(C[C@@H]2CN(c3nccc(Oc4ccc(-n5ccnc5)cc4)n3)CCN2)cc1`, the Inhibition is given as 13.63%. Regarding `CCCCS(=O)(=O)Nc1ccc2cnn(C)c2c1`, the Inhibition is given as 10.18%. As to `CCS(=O)(=O)N(Cc1ccco1)Cc1cc2ccc(C)cc2nc1O`, the Inhibition is reported as 2.3%.
